Source: PubChem BioAssay
Methyltransferases: Primary Screen for Target Class Profiling of Small Molecule Inhibitors of Methyltransferases; calls only at 40 µM; purified enzyme, MTase-Glo SAH luminescence; hits give low values; actives 3.9% (n = 25,000); call rule not given here
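Each enzyme was reacted with SAM and its substrate, with compounds tested once at 40 uM; SAH formed was read by MTase-Glo luminescence.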
Starred values were filed as active, the others as inactive; i = inactive; + = active, no number; ! = repeats disagree. The sample as a whole holds a higher share of hits than the screen did. On the % scale 0 is the no-effect control and ±100 the full control effect.

SMILES	Methyltransferases
NC(=NCCCCCCN=C(N)/N=C(\N)Nc1ccc(Cl)cc1)/N=C(\N)Nc1ccc(Cl)cc1	+
Cn1c(=O)n(C)c2cc(S(=O)(=O)Nc3ccc(Br)cc3)ccc21	i
Clc1ccc(-c2nnn3c2nc(NCC2CCCO2)c2ccccc23)cc1 (stereo not drawn)	i
C[C@](N)(Cc1ccc(O)c(O)c1)C(=O)O	+
N#Cc1ccc(CN2CCC3(CC(c4cccc(C(F)(F)F)c4)=NO3)C2)cc1 (stereo not drawn)	i
Cc1nc(N2CCCC2)nc(N2CCC3(CC2)OCCCC3O)c1C (stereo not drawn)	i
OC[C@H]1O[C@@H](n2cnc3c(NC4CCCCC4)ncnc32)[C@H](O)[C@@H]1O	i
C=C1C(=O)O[C@H]2[C@H]1[C@@H](OC(=O)C(C)CO)C[C@@]1(C)[C@H](O)CCC(=O)[C@H]21 (stereo partly drawn)	i
CC(C)CNC(=O)c1ccc2c(=O)n(C)c3nn(CC(=O)NCc4ccccc4)c(=O)n3c2c1	i
CCOCCCN1C(=O)c2cc3c(OC)ccc(OC)c3n2CC1(C)C(=O)NC1CCCCCC1 (stereo not drawn)	i
COc1ccc2nc3n[nH]c(C)c3c(NCCOCCO)c2c1	+
O=C(NCCNC(=O)c1cccnc1)c1cccnc1	i
CC(C)CCn1c(=O)c2ccc(C(=O)NC3CCCC3)cc2n2c(=O)n(Cc3ccccc3Cl)nc12	i
CC(C)(C)c1cc2n(n1)CC(C)(C(=O)NC1CCCCC1)N(Cc1ccccc1Cl)C2=O (stereo not drawn)	i
COCCCNC(=O)CCc1nnc2n(Cc3ccccc3Cl)c(=O)c3ccccc3n12	i
CCN(CC)Cc1ccc2cc(COC(=O)Nc3ccc(C(=O)NO)cc3)ccc2c1	+!
Cc1cccc(-c2nnn3c2nc(N2CCCC2)c2ccccc23)c1	i
c1nc(NC2CCCCCC2)c2cc(CNC[C@H]3CCCO3)sc2n1	i
N.N.O=C(O)C1(C(=O)O)CCC1.[Pt+2]	+
CCCn1c(=O)c2ccc(C(=O)NCC(C)C)cc2n2c(SCC(=O)c3ccc(C)cc3)nnc12	i
CCOC(=O)c1cc2n(n1)CC(C)(C(=O)NC1CCC(C)CC1)N(c1cc(Cl)ccc1C)C2=O (stereo not drawn)	i
CCN(CC)C(=S)SSC(=S)N(CC)CC	+
N#Cc1cnc2cnc(NCc3cccnc3)cc2c1Nc1ccc(F)c(Cl)c1	+
Cc1ccc(Nc2ccn3c(=O)n(CC(=O)Nc4ccc(F)c(F)c4)nc3n2)cc1	i
Cc1cc(C)cc(NC(=O)Cn2nc3n(CC(C)C)c(=O)c4ccc(C(=O)NC(C)C)cc4n3c2=O)c1	i
SMILES	Methyltransferases
CCOc1ccc(CN2C(=O)c3cc4ccccc4n3CC2(C)C(=O)NCc2ccccc2OC)cc1 (stereo not drawn)	i
CCCn1c(=O)c2ccc(C(=O)NCC(C)C)cc2n2c(=O)n(Cc3cccc(OC)c3)nc12	i
O=C(Cn1c(=O)oc2cc(S(=O)(=O)N3CCCC3)ccc21)Nc1ccc(Cl)cc1F	i
CC(C)Cn1c(=O)c2ccccc2n2c(=O)n(Cc3cccc(Cl)c3)nc12	i
COc1ccc2cc3n(c2c1)CC(C)(C(=O)NC1CCCCCC1)N(Cc1ccco1)C3=O (stereo not drawn)	i
CCOc1ccc(-c2cc3n(n2)CC(C)(C(=O)NC2CCCCC2)N(C2CCCCC2)C3=O)cc1 (stereo not drawn)	i
CCCN1C(=O)c2c(C(=O)NCc3ccc(OCC)cc3)ncn2CC1(C)C(=O)NCc1ccc(C)cc1 (stereo not drawn)	i
CCCN1C(=O)c2c(C(=O)NCc3ccc(CC)cc3)ncn2CC1(C)C(=O)NC1CCCC1 (stereo not drawn)	i
CC1(C(=O)NC2CCCCCC2)Cn2c(ccc2-c2ccco2)C(=O)N1CCCN1CCCCC1 (stereo not drawn)	i
CCOC(=O)c1cccc(N2C(=O)c3cc4ccccc4n3CC2(C)C(=O)NCCC(C)C)c1 (stereo not drawn)	i
Cc1ccc(C(=O)Cn2nc3n(Cc4ccc(F)cc4)c(=O)c4ccccc4n3c2=O)cc1	i
CC(C)Cn1c(=O)c2ccccc2n2c(SCc3ccc(F)cc3)nnc12	i
Cn1cc(-c2cnc(Nc3cccnc3)c3c2CCO3)cn1	i
NC1(C(=O)O)CCCCC1	i
CC(C)CNC(=O)c1ccc2c(=O)n(C(C)C)c3nn(Cc4cccc(Cl)c4)c(=O)n3c2c1	i
CCCn1c(=O)c2ccc(C(=O)NC(C)C)cc2n2c(=O)n(CC(=O)Nc3cccc(C)c3)nc12	i
CC(NC(=O)c1ccc2c(=O)nc3c(-c4ccccc4)n[nH]n3c2c1)c1ccccc1 (stereo not drawn)	i
COc1ccc(CNC(=O)Cn2nc3n(CCC(C)C)c(=O)c4ccccc4n3c2=O)cc1	i
Cc1ccc(Cn2c(=O)c3ccccc3n3c(=O)n(CC(=O)NCc4ccccc4Cl)nc23)cc1	i
Cc1cccc(N2CCN(CC(=O)Nc3ccc4[nH]c(=O)[nH]c4c3)CC2C)c1 (stereo not drawn)	i
COc1cc2c(cc1OC)CN(CCc1ccc(NC(=O)c3cccc4c(=O)c5cccc(OC)c5[nH]c34)cc1)CC2	+
O=C(Nc1cc2cc[nH]c2cn1)c1ccccc1	+
COc1ccc(N2CCN(S(=O)(=O)c3cc4c(cc3Cl)n(C)c(=O)n4C)CC2)cc1	i
COc1ccc2c(c1)c(NC(C)=O)c1n2CC(C)(C(=O)NC2CCCC2)N(C2CCCCC2)C1=O (stereo not drawn)	i
CC[C@H]1CN(c2nc(N)c(C(N)=O)nc2Cl)CCN1C1CCN(Cc2ccc(Cl)cc2)CC1	+
SMILES	Methyltransferases
CC(C)NC(=O)c1ccc2c(=O)n(Cc3ccccc3)c3nn(Cc4ccc(F)cc4)c(=O)n3c2c1	i
O=C1CN(Cc2cccc(Cl)c2)S(=O)(=O)c2ccccc2N1Cc1ccc(Cl)cc1	i
Cc1cc2c(cc3n2CC(C)(C(=O)NC2CCCCCCC2)N(CCCN2CCCCCC2)C3=O)o1 (stereo not drawn)	i
Cc1ccc(CN2C(=O)c3cc(-c4cccs4)nn3CC2(C)C(=O)NC2CCCCC2)cc1 (stereo not drawn)	i
Cc1ccc(NC(=O)CSc2nnc3n(C)c(=O)c4ccc(C(=O)NC5CCCC5)cc4n23)c(C)c1	i
COc1c2c(c(C)c3c1C(=O)OC3)OC1(C)CC(O)C34OC(OC)(CC(O)C3(C)C1C2)OC4(C)C (stereo not drawn)	+
Cn1c(=O)n(C)c2cc(S(=O)(=O)Nc3cccc(C(F)(F)F)c3)ccc21	i
Nc1nc2c(cnn2CCc2ccccc2)c2nc(-c3ccco3)nn12	+
CC(C)n1nc(C#Cc2ccccc2)c2c(N)ncnc21	i
O=C(O)c1cc(-c2c(-c3ccccc3)nn3ccccc23)n[nH]c1=O	i
CCc1ccccc1N1C(=O)c2cc(-c3ccc(OC)cc3)nn2CC1(C)C(=O)NCc1ccccc1 (stereo not drawn)	i
O=C(O)c1cccnc1Nc1cccc(C(F)(F)F)c1	i
